Test results reported in PubChem BioAssay.
Activity calls are given as the source filed them. Rule as the data show it, unless noted: active = inhibition above about 36%; inactive = the rest.

System: not listed separately
Assay: StAR promoter reporter inhibitors, counter-screen for LRH-1 inverse agonist project, cell-based, luminescence, high throughput (AID 651611; in the data active = inhibition above about 28%)
Conditions: StAR promoter luciferase reporter counterscreen, at 3.6 µM, hits give high values

Row | SMILES | inhibition
1 | NS(=O)(=O)c1ccc(N=Nc2c(O)[nH]c3ccc(Br)cc23)cc1 | 38.4% (active)
2 | CN(C)CCNC(=O)c1ccc(Cl)c2cc3ccccc3nc12 | 70.1% (active)
3 | Cc1ncc(CO)c(/C=N/Nc2ccc(C(F)(F)F)cn2)c1O | 71.1% (active)
4 | Cc1ccc(Oc2ccc(C(=O)NCc3ccncc3)cc2)cc1 | 10.2% (inactive)
5 | C=C1C(=O)C23CCC4C(C)(C(=O)OC)CCCC4(C)C2CCC1(O)C3 (stereo not given) | 67.4% (active)
6 | O=C(CCl)Nc1ccc(Oc2cnc3ccccc3n2)cc1 | 43.6% (active)
7 | COc1ccc(S(=O)(=O)N2CCOCC2)cc1NC(=O)CCNC(=O)c1ccc(Br)cc1 | 90.4% (active)
8 | Cc1ccc(C(=O)C(C(=O)/C=C/c2ccccc2)=C2SCCCS2)cc1 | 30.6% (active)

Target: Nuclear receptor subfamily 5 group A member 2 (Homo sapiens) (UniProt O00482)
Sequence (O00482 whole entry, looked up): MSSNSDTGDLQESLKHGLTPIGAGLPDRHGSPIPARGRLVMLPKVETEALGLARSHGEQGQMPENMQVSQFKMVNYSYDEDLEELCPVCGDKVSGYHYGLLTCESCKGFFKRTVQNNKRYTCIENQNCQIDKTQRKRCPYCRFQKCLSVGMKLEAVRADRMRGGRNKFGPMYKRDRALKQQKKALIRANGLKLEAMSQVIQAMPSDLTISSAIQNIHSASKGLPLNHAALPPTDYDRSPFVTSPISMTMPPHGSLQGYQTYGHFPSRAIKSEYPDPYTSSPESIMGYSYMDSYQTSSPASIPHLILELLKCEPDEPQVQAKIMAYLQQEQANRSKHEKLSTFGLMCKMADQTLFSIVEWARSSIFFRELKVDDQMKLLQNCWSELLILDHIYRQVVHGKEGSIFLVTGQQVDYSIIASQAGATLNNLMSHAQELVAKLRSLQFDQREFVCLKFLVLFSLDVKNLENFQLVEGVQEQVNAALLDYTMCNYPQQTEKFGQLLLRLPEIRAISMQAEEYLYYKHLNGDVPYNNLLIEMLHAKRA
Assay: LRH-1 (NR5A2) inverse agonists, retest, confirmation, cell-based, luminescence (AID 651613; in the data active = inhibition above about 42%;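 also: HEK293T cells co-transfected with LRH-1 and StAR promoter luciferase reporter; 0% = vehicle wells and 100% = parental cells lacking receptor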)
Conditions: cell-based LRH-1 luciferase reporter, inverse agonism; at 3.6 µM; hits give high values

Row | SMILES | inhibition
9 | NS(=O)(=O)c1ccc(N=Nc2c(O)[nH]c3ccc(Br)cc23)cc1 | 23.4% (inactive)
10 | CN(C)CCNC(=O)c1ccc(Cl)c2cc3ccccc3nc12 | 73.1% (active)
11 | Cc1ncc(CO)c(/C=N/Nc2ccc(C(F)(F)F)cn2)c1O | 84% (active)
12 | Cc1ccc(Oc2ccc(C(=O)NCc3ccncc3)cc2)cc1 | 76.8% (active)
13 | C=C1C(=O)C23CCC4C(C)(C(=O)OC)CCCC4(C)C2CCC1(O)C3 (stereo not given) | 70.5% (active)
14 | O=C(CCl)Nc1ccc(Oc2cnc3ccccc3n2)cc1 | 74.4% (active)
15 | COc1ccc(CCNc2c(C)c(C)nc3ncnn23)cc1 | 58.5% (active)
16 | COc1ccc(S(=O)(=O)N2CCOCC2)cc1NC(=O)CCNC(=O)c1ccc(Br)cc1 | 100% (active)
17 | O=C1c2c(O)ccc(O)c2C(=O)c2c(NCCNCCO)ccc(NCCNCCO)c21 | 77.4% (active)
18 | Cc1ccc(C(=O)C(C(=O)/C=C/c2ccccc2)=C2SCCCS2)cc1 | 54.2% (active)

Target: Steroidogenic factor 1 (Homo sapiens) (UniProt Q13285)
Sequence (Q13285 whole entry, looked up): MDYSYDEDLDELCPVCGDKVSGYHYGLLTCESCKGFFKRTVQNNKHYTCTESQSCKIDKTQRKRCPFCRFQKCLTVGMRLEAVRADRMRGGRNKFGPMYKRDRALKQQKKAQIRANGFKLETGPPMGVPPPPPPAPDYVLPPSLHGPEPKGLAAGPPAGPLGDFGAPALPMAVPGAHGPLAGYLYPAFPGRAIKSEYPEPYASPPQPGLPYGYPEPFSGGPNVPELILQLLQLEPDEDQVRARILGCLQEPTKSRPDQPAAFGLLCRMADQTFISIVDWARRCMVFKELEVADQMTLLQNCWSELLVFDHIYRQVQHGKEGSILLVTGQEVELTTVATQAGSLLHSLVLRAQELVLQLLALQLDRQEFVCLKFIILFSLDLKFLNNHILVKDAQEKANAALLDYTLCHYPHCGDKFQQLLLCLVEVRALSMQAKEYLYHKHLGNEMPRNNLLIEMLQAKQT
Assay: SF1 (NR5A1) inverse agonists, counter-screen for LRH-1 inverse agonist project, cell-based, luminescence, high throughput (AID 651614; in the data active = inhibition above about 44%;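 also: cells cotransfected with StAR promoter reporter and SF1 expression vector; 0% = vehicle on cells with receptor and 100% = vehicle on cells lacking receptor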)
Conditions: cell-based SF1 luciferase reporter, at 3.6 µM, hits give high values

Row | SMILES | inhibition
19 | NS(=O)(=O)c1ccc(N=Nc2c(O)[nH]c3ccc(Br)cc23)cc1 | 30.4% (inactive)
20 | CN(C)CCNC(=O)c1ccc(Cl)c2cc3ccccc3nc12 | 67.4% (active)
21 | Cc1ncc(CO)c(/C=N/Nc2ccc(C(F)(F)F)cn2)c1O | 70.5% (active)
22 | Cc1ccc(Oc2ccc(C(=O)NCc3ccncc3)cc2)cc1 | 67.9% (active)
23 | C=C1C(=O)C23CCC4C(C)(C(=O)OC)CCCC4(C)C2CCC1(O)C3 (stereo not given) | 82.1% (active)
24 | O=C(CCl)Nc1ccc(Oc2cnc3ccccc3n2)cc1 | 77.4% (active)
25 | COc1ccc(CCNc2c(C)c(C)nc3ncnn23)cc1 | 62.6% (active)
26 | COc1ccc(S(=O)(=O)N2CCOCC2)cc1NC(=O)CCNC(=O)c1ccc(Br)cc1 | 95% (active)
27 | O=C1c2c(O)ccc(O)c2C(=O)c2c(NCCNCCO)ccc(NCCNCCO)c21 | 56.3% (active)
28 | Cc1ccc(C(=O)C(C(=O)/C=C/c2ccccc2)=C2SCCCS2)cc1 | 47.2% (active)

System: not listed separately
Assay: VP16 transactivation reporter inhibitors, counter-screen for LRH-1 inverse agonist project, cell-based, luminescence, high throughput (AID 651615; in the data active = inhibition above about 33%)
Conditions: Gal4-VP16 luciferase reporter cells, at 3.6 µM, hits give high values

Row | SMILES | inhibition
29 | NS(=O)(=O)c1ccc(N=Nc2c(O)[nH]c3ccc(Br)cc23)cc1 | 8.51% (inactive)
30 | CN(C)CCNC(=O)c1ccc(Cl)c2cc3ccccc3nc12 | 61% (active)
31 | Cc1ncc(CO)c(/C=N/Nc2ccc(C(F)(F)F)cn2)c1O | 65.7% (active)
32 | Cc1ccc(Oc2ccc(C(=O)NCc3ccncc3)cc2)cc1 | 52.9% (active)
33 | C=C1C(=O)C23CCC4C(C)(C(=O)OC)CCCC4(C)C2CCC1(O)C3 (stereo not given) | 74% (active)
34 | O=C(CCl)Nc1ccc(Oc2cnc3ccccc3n2)cc1 | 18.3% (inactive)
35 | COc1ccc(S(=O)(=O)N2CCOCC2)cc1NC(=O)CCNC(=O)c1ccc(Br)cc1 | 67.4% (active)
36 | Cc1ccc(C(=O)C(C(=O)/C=C/c2ccccc2)=C2SCCCS2)cc1 | 44.5% (active)

System: transactivating tegument protein VP16 (Human herpesvirus 1)
Assay: VP16 transactivation reporter inhibitors, counter-screen for SRC2 inhibitor project, cell-based, luminescence, single concentration (AID 652007)
Conditions: cell-based VP16 transactivation luciferase reporter, at 8.9 µM, hits give high values

Row | SMILES | inhibition
37 | O=C(Nc1cccc2c1CCCC2)c1cc([N+](=O)[O-])ccc1Cl | 48.5% (active)
38 | CC(=O)N1CCCC(c2cc(C(=O)Nc3ccccc3)no2)C1 (stereo not given) | -36.7% (inactive)
39 | Cc1ccc(C(=O)c2cccc(N)c2)cc1C | 58% (active)
40 | COCCNC(=O)c1c[nH]c2ccc(S(=O)(=O)N3CCc4ccccc43)cc2c1=O | 20.1% (inactive)
41 | COc1cccc(N2CCN(c3c(C#N)c(C(F)(F)F)nn3C)CC2)c1 | -6.45% (inactive)
42 | CCN1CCN(C(=S)c2ccc(-c3ccccc3)cc2)CC1 | 15.4% (inactive)
43 | Cc1nc2sc(C(N)=O)c(N)c2c(C)c1CC(=O)c1ccccc1 | -52.2% (inactive)
44 | Cc1ncc(CO)c(/C=N/Nc2ccc(C(F)(F)F)cn2)c1O | 8.88% (inactive)
45 | O=C(Nc1ccc2c(c1)OCCO2)c1[nH]c(C(F)(F)F)nc1-c1ccccc1 | -38.1% (inactive)
46 | Cc1cc(NC2CCCC2)n2ncc(-c3ccccc3)c2n1 | -46.2% (inactive)
47 | c1ccc2c(-c3cccc4nccn34)cncc2c1 | 5.09% (inactive)
48 | Cc1ccccc1Cn1c(C)nc2ccccc21 | 20% (inactive)
49 | O=C(NCCc1cccc(Cl)c1)c1ccc(OC2CCN(Cc3ccccn3)CC2)cc1 | 12.7% (inactive)
50 | O=C(Nc1ccc(N2CCN(C(=O)c3ccco3)CC2)c(Cl)c1)c1cc2ccccc2o1 | 53.3% (active)
51 | Cc1sc2ncnc(NC3CCN(Cc4ccccc4)CC3)c2c1C | 14.3% (inactive)
52 | Cc1ccc(Oc2ccc(C(=O)NCc3ccncc3)cc2)cc1 | 7.11% (inactive)
53 | O=[N+]([O-])c1ccc2c(c1)-c1ccccc1C2=NO | 12.1% (inactive)

Row | SMILES | inhibition
54 | C=C1C(=O)C23CCC4C(C)(C(=O)OC)CCCC4(C)C2CCC1(O)C3 (stereo not given) | 83.1% (active)
55 | CCn1c(Oc2cccc(Br)c2)nc2c1c(=O)n(C)c(=O)n2C | -33.4% (inactive)
56 | CCOC(=O)c1c(C)cc2c(CO)n[nH]c(=O)c2c1C | -8.56% (inactive)
57 | O=C1C=C(NCCc2cc(Br)c(O)c(Br)c2)C(=O)c2ncccc21 | 4.39% (inactive)
58 | O=C(CCl)Nc1ccc(Oc2cnc3ccccc3n2)cc1 | 19.5% (inactive)
59 | Cn1nnnc1Sc1ncnc2scc(-c3ccc4c(c3)OCO4)c12 | 0.45% (inactive)
60 | COc1ccc(S(=O)(=O)N2CCOCC2)cc1NC(=O)CCNC(=O)c1ccc(Br)cc1 | 2.56% (inactive)
61 | c1cn(-c2ncnc3sc4c(c23)CCCC4)cn1 | -1.75% (inactive)
62 | CC(C)CCNC(=O)c1sc2ccc(S(=O)(=O)N3CCCCC3)cc2c1N | 7.45% (inactive)
63 | CN(c1ccc(C(=O)N2CCN(Cc3ccc4c(c3)OCO4)CC2)cc1)S(=O)(=O)c1ccccc1 | 31% (inactive)
64 | COc1ccc(-c2noc(CCCCC(=O)N3CCN(c4cc(C)ccc4C)CC3)n2)cc1 | 29.6% (inactive)
65 | Cc1sc2ncnc(N3CCC(C(=O)N(C)CC(=O)Nc4cccc(F)c4)CC3)c2c1C | -11.2% (inactive)
66 | CCN(C(=O)c1cc(S(=O)(=O)N2CCCCC2)c[nH]1)c1ccc(OC)cc1 | 8.33% (inactive)
67 | Cc1ccc(C(=O)C(C(=O)/C=C/c2ccccc2)=C2SCCCS2)cc1 | 42.6% (active)
68 | C=C1C(=O)C23C(O)C1CCC2C12COC3(O)C(O)C1C(C)(C)CCC2O (stereo not given) | 2.43% (inactive)
69 | COc1ccc2c(=O)cc(-c3ccncc3)oc2c1OC | -15.8% (inactive)
70 | COc1ccc(CNc2ncc(-c3ccc(F)cc3)n2C)c2ccccc12 | 24.8% (inactive)
